Assay results as given in PubChem BioAssay (Tox21).
Values joined by “and” are separate entries in the source; they are usually repeats but may differ in a detail not shown here. Identical values can stand only once. Records with an inconclusive call do not appear. Where a call stands in place of a potency, no number is given. A structure can be active in one record and inactive in another. Active and inactive are the calls of the source. Unless noted, calls come from the whole dose curve; as a rule, active = well fitted curve in the direction sought with a large enough effect in the repeat runs; inconclusive = weak or mixed curves; inactive = no such curve, though single readings can be large; an effect the other way counts as inactive or inconclusive.

Columns and labels:
[1] = qHTS assay to identify small molecule agonists of H2AX (AID 1224845; active = well fitted activation curve with a large enough effect in the signal ratio in the repeat runs, not every such curve was filed as active; the % refers to the signal ratio; note: potency is the fitted concentration of half-maximal effect)
Procedure, shortened: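 Phospho-H2AX Ser139 measured by HTRF (ex 320 nm; em 665 and 620 nm) after 24 hr antibody incubation. Compounds, 15 concentrations, 0.76% DMSO, were applied to CHO-K1 cells for 3hr at 37C before lysis.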

[2] = qHTS assay to identify small molecule antagonists of the estrogen related receptor (ERR) signaling pathway from Tox21 library (AID 1224848); note: nearly all actives have a fitted effect of over 50% in size; note: potency is the fitted concentration of half-maximal effect
Procedure, shortened: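 ERR cell line, 2,000 cells/well. 6 h settle, then compound (DMSO) added; 18 h at 37 C; ONE-Glo luminescence after 30 min RT.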

[3] = qHTS assay to identify small molecule agonists of the estrogen related receptor (ERR) signaling pathway from Tox21 library (AID 1224849; calls by dose curve; note: nearly all actives have a fitted effect of over 15% in size); conditions: ERR reporter cell line, ONE-Glo luciferase, 18 h; at 92.4 µM (top of the series) unless noted
Procedure, shortened: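 Luminescent agonist read-out (One-Glo, 30-minute room-temperature incubation) following 18-hour compound treatment at 37 C of the ERR cell line, which had been plated 6 hours before dosing.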

[4] = qHTS RealTime-Glo MT Cell Viability Assay in HEK293 cells - 32 hour (AID 1224868); note: nearly all actives have a fitted effect of over 50% in size; note: potency is the fitted concentration of half-maximal effect
Procedure, shortened: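 Nonlytic real-time viability readout: viable cells convert prosubstrate to NanoLuc substrate, giving luminescence proportional to live cell number. HEK293, 600 cells/well, compound added after 5 h, continuous culture at 37 C.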

[5] = A CellTox Green Cytotoxicity Assay to monitor cytotoxicity in HEK293 cells - 0 hour (AID 1224869); note: nearly all actives have a fitted effect of over 50% in size; note: potency is the fitted concentration of half-maximal effect
Procedure, shortened: (§1)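 Fluorescence from a DNA-binding dye excluded by viable cells was measured repeatedly in the same HEK293 wells (600 cells/well) during continuous compound exposure at 37 C. Each assay gives one read point: 0, 8, 16, 24, 32 or 40 h.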

[6] = qHTS RealTime-Glo MT Cell Viability Assay in HepG2 cells - 40 hour (AID 1224870); note: nearly all actives have a fitted effect of over 50% in size; note: potency is the fitted concentration of half-maximal effect
Procedure, shortened: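 Real-time viability: cells seeded at 600 per well together with NanoLuc and cell-permeant prosubstrate, compounds added after 5 h incubation. Luminescence tracked at 0, 8, 16, 24, 32 and 40 h of exposure.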

[7] = A CellTox Green Cytotoxicity Assay to monitor cytotoxicity in HEK293 cells - 40 hour (AID 1224871); note: nearly all actives have a fitted effect of over 45% in size; note: potency is the fitted concentration of half-maximal effect
Procedure, shortened: as §1

[8] = qHTS RealTime-Glo MT Cell Viability Assay in HepG2 cells - 24 hour (AID 1224867); note: nearly all actives have a fitted effect of over 50% in size; note: potency is the fitted concentration of half-maximal effect
Procedure, shortened: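 Luminescence read-out: viable HepG2 cells reduce a prosubstrate to a NanoLuc substrate, giving a signal proportional to live cell number. Reads taken at 0, 8, 16, 24, 32 and 40 h of compound exposure at 37 C.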

[9] = qHTS assay to identify small molecule agonists of H2AX - cell viability counter screen (AID 1224847; calls by dose curve; note: nearly all actives have a fitted effect of over 30% in size; note: potency is the fitted concentration of half-maximal effect)
Procedure, shortened: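 CHO-K1 wt, 1000 cells/well, o/n 37C; cpds 15 conc, 3 h 37C, 0.76% DMSO; CellTiter-Glo, 30 min RT, luminescence.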

[10] = qHTS assay to identify small molecule agonists of the hypoxia (HIF-1) signaling pathway (AID 1224846; active = well fitted activation curve with a large enough effect in the signal ratio in the repeat runs, not every such curve was filed as active; the % refers to the signal ratio)
Procedure, shortened: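 Compounds added to ME-180 cells carrying hypoxia-response-element beta-lactamase reporter (0.5% dialyzed FBS, 5 h preplating), 17 h at 37C; agonist activity detected by CCF4-AM B/G FRET read-out.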

Row | Compound | Potency [1] | Potency [2] | activity change, positive = activation [3] | Potency [4] | Potency [5] | Potency [6] | Potency [7] | Potency [8] | cytotoxicity [5] | Potency [9] | outcome [10]
1 | ClCCN1CCOCC1 | inactive | inactive | -2.74% (inactive) | inactive | inactive | inactive | inactive | – | – | – | –
2 | Cc1cc(C)c(C2=C(OC(=O)CC(C)(C)C)C3(CCCC3)OC2=O)c(C)c1 | inactive | inactive | -1.28% (inactive) | inactive | inactive | inactive | inactive | inactive | – | – | –
3 | O=C(Nc1ccc2[nH]ccc2c1)c1cc2cc(F)ccc2n1Cc1cccc(F)c1 | inactive | 6.11 µM (active) | -52.2% (inactive) | inactive | inactive | – | inactive | – | – | – | –
4 | CC[C@H](C)[C@H]1O[C@]2(C=C[C@@H]1C)C[C@@H]1C[C@@H](C/C=C(\C)[C@@H](O[C@H]3C[C@H](OC)[C@@H](O[C@H]4C[C@H](OC)[C@@H](O)[C@H](C)O4)[C@H](C)O3)[C@@H](C)/C=C/C=C3\CO[C@@H]4[C@H](O)C(C)=C[C@@H](C(=O)O1)[C@]34O)O2 | inactive | 7.2 µM (active) | – | – | inactive | – | – | – | – | – | –
5 | C[C@@H]1CC[C@@]2(OC1)O[C@H]1[C@@H](O)[C@H]3[C@@H]4CC[C@H]5C[C@@H](O[C@@H]6O[C@H](CO)[C@H](O[C@@H]7O[C@H](CO)[C@@H](O)[C@H](O[C@@H]8OC[C@@H](O)[C@H](O)[C@H]8O)[C@H]7O[C@@H]7O[C@H](CO)[C@@H](O)[C@H](O[C@@H]8O[C@H](CO)[C@@H](O)[C@H](O)[C@H]8O)[C@H]7O)[C@H](O)[C@H]6O)[C@H](O)C[C@]5(C)[C@H]4CC[C@]3(C)[C@H]1[C@@H]2C | inactive | 23 µM (active) | – | 11.6 µM (active) | inactive | 26.1 µM (active) | 3.68 µM (active) | 20.7 µM (active) | – | – | –
6 | CC(C)Oc1cccc(NC(=O)c2ccccc2C(F)(F)F)c1 | inactive | 24.3 µM (active) | -38.3% (inactive) | 24.5 µM (active) | 43.6 µM (active) | inactive | 61.6 µM (active) | inactive | – | – | –
7 | C=CCOC(N)=O | inactive | inactive | 2.68% (inactive) | inactive | inactive | – | inactive | inactive | – | – | –
8 | [Cd+2].[Cl-].[Cl-] | 50.9 µM (active) and 56.6 µM (active) | – | – | – | inactive | inactive | 24.8 µM (active) and 7.76 µM (active) | – | – | – | –
9 | CC(=[OH+])/C=C(/C)[O-].CC(=[OH+])/C=C(\C)[O-].CC(=[OH+])/C=C(\C)[O-].[Fe] | inactive | – | – | inactive | inactive | inactive | inactive | inactive | – | – | –
10 | O=CC(Br)(Br)Br | 31.8 µM (active) | – | – | 2.45 µM (active) | inactive | – | – | 48.8 µM (active) | – | – | –
11 | O=C(CCl)C(Cl)Cl | 40.5 µM (active) | 43.7 µM (active) | -73% (inactive) | 17.5 µM (active) | inactive | – | 24.8 µM (active) | – | – | – | –
12 | C[CH2][Hg][N]1C(=O)C2C(C1=O)C1(Cl)C(Cl)=C(Cl)C2(Cl)C1(Cl)Cl (stereo not drawn) | 10.7 µM (active) | – | – | 2.33 µM (active) | – | 6.57 µM (active) | 4.65 µM (active) | 6.57 µM (active) | -0.189% [at 15.8 µM] (inactive) | – | –
13 | Fc1ccc(Oc2ccnc3cc(Cl)cc(Cl)c23)cc1 | inactive | – | – | 11 µM (active) | inactive | inactive | inactive | – | – | – | –
14 | Oc1ccc(C2(c3ccc(O)cc3)CCCCC2)cc1 | inactive | – | – | 52.1 µM (active) | inactive | inactive | – | – | – | – | –
15 | Oc1ccc(C(=C(Cl)Cl)c2ccc(O)cc2)cc1 | inactive | 34.3 µM (active) | – | 43.6 µM (active) | inactive | inactive | inactive | inactive | – | – | –
16 | CC(=O)[O-].CC(=O)[O-].O.O.[Cd+2] | 62.7 µM (active) | – | – | – | inactive | inactive | – | – | – | – | –
17 | COC(=O)N(C(=O)N1COC2(C(=O)OC)Cc3cc(Cl)ccc3C2=N1)c1ccc(OC(F)(F)F)cc1 (stereo not drawn) | inactive | 11.9 µM (active) | -49.3% [at 42.5 µM] (inactive) | inactive | inactive | inactive | inactive | – | – | – | –
18 | CCCN(CCC)CCc1c[nH]c2ccccc12 | inactive | – | – | inactive | inactive | – | inactive | – | – | – | –

Row | Compound | Potency [1] | Potency [2] | activity change, positive = activation [3] | Potency [4] | Potency [5] | Potency [6] | Potency [7] | Potency [8] | cytotoxicity [5] | Potency [9] | outcome [10]
19 | O=C/C(Cl)=C(/Cl)C(=O)O | – | inactive | -23.8% (inactive) and 0.311% (inactive) | – | inactive | inactive | inactive | inactive | – | inactive | –
20 | Clc1ccc(CO/N=C(\Cn2ccnc2)c2ccc(Cl)cc2Cl)c(Cl)c1 | – | 18.8 µM (active) | -54.4% [at 42.5 µM] (inactive) | 21.3 µM (active) | inactive | – | inactive | – | – | 49.2 µM (active) | –
21 | CCCCOCN(C(=O)CCl)c1c(CC)cccc1CC | – | 27.3 µM (active) | -62.9% (inactive) | inactive | inactive | inactive | – | – | – | 101 µM (active) | inactive
22 | CC(C)C1CCC(Cc2ccc(Cl)cc2)C1(O)Cn1cncn1 (stereo not drawn) | – | 27 µM (active) | -68.5% (inactive) | 12.2 µM (active) | inactive | – | 24.3 µM (active) | 43.2 µM (active) | – | 88.9 µM (active) | –
23 | c1ccc(Nc2ccc3ccccc3c2)cc1 | – | inactive | 53.3% (active) and 56% (active) | – | inactive | inactive | inactive | inactive | – | 100 µM (active) and 80 µM (active) | –
24 | CC(C)(c1ccc(O)c(-c2ccccc2)c1)c1ccc(O)c(-c2ccccc2)c1 | – | 24.3 µM (active) | – | 21.9 µM (active) | inactive | – | – | 49 µM (active) | – | 25.3 µM (active) | –
25 | CC(C)CC(C)Nc1ccc(Nc2ccccc2)cc1 (stereo not drawn) | – | 47.7 µM (active) | – | 21.5 µM (active) | inactive | – | 48.2 µM (active) | – | – | 78.7 µM (active) | –
26 | CC[C@H]1C[C@@H]2C[C@H]3c4[nH]c5ccc(OC)cc5c4CCN(C2)[C@@H]13 | – | 30.1 µM (active) | -44.1% (inactive) | – | inactive | – | inactive | – | – | inactive | –
27 | C1CCC2CCCCC2C1 (stereo not drawn) | – | inactive | -0.0659% (inactive) | inactive | inactive | – | inactive | – | – | inactive | –
28 | Oc1ccc2ccc3cccc4ccc1c2c34 | – | – | – | 15.5 µM (active) | inactive | – | – | – | – | – | inactive
29 | CCCCCCCCCCCCCCCC[n+]1ccccc1 | inactive | – | – | – | inactive | – | 34.2 µM (active) [middle of 4 runs] | – | – | – | –
30 | CCCCCCCCCCCCCCCCCCn1cc[n+](C)c1 | – | 5.42 µM (active) | -74.3% (inactive) | 7.72 µM (active) | inactive | 21.7 µM (active) | 19.4 µM (active) | 34.5 µM (active) | – | 22.4 µM (active) | –
31 | CC1(c2ccc(Oc3ccccc3)cc2)OC(=O)N(Nc2ccccc2)C1=O (stereo not drawn) | – | 2.45 µM (active) | -64.5% (inactive) | 43.9 µM (active) | inactive | – | – | 49.3 µM (active) | – | 50.8 µM (active) | –
32 | Oc1ccc(C(c2ccc(O)cc2)(C(F)(F)F)C(F)(F)F)cc1 | – | 54.2 µM (active) and 61.1 µM (active) | -65.7% (inactive) and -36.3% (inactive) | 43.4 µM (active) | inactive | inactive | 43.4 µM (active) and inactive | inactive | – | 113 µM (active) | –
33 | O=S(=O)(c1ccc(Cl)cc1)c1ccc(Cl)cc1 | – | 13.9 µM (active) | -35.9% (inactive) | – | inactive | – | – | – | – | 57.3 µM (active) | –
34 | COc1ccc(N)cc1N | – | 63.1 µM (active) and 14.7 µM (active) | – | 45 µM (active) | inactive | inactive | inactive | inactive | – | 41.4 µM (active) and 54.4 µM (active) | inactive
35 | c1cc[c]([Sb]([c]2ccccc2)[c]2ccccc2)cc1 | – | – | – | 54.9 µM (active) | inactive | inactive | inactive | inactive | – | – | inactive
